Most compounds without a hit are left out; they make up all but 4.2% or so of the library.
PLK1 PBD inh – PLK1 (human) polo-box domain binding inhibition. Plk1 PBD binding of FITC phosphopeptide, fluorescence polarization. Potency, µM, inactives show max response, negative = inhibition, hits mostly inhibitors. 360,000 tested, 2.8% active. AID 720504; also: series mostly up to about 57 µM; nearly all actives have a fitted effect of over 65% in size
ALOX12 inh – ALOX12 (human) lipoxygenase inhibition | P18054 | purified 12hLO, xylenol orange hydroperoxide absorbance | Potency, µM (doses to about 108 µM), for the others: at the highest dose activity change, negative = inhibition, hits mostly inhibitors | 580,000 tested, 1.1% active | AID 1671190
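Purified human 12hLO at 150 nM in 25 mM Hepes, 0.01% Triton X-100, pH 7.0, preincubated 15 min at room temperature with compound. Reaction started with 40 uM arachidonic acid, 30 min at room temperature. Hydroperoxide measured by Fe-xylenol orange, 573/405 nm absorbance ratio.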
VDR inh – vitamin D3 receptor (human) inhibition; P11473; VDR-SRC2-3 peptide fluorescence polarization, 2 h; Potency, µM, for inactives: max response, negative = inhibition, usual class: inhibitors; 400,000 tested, 0.93% active; AID 504847
Target sequence (P11473 whole entry, looked up): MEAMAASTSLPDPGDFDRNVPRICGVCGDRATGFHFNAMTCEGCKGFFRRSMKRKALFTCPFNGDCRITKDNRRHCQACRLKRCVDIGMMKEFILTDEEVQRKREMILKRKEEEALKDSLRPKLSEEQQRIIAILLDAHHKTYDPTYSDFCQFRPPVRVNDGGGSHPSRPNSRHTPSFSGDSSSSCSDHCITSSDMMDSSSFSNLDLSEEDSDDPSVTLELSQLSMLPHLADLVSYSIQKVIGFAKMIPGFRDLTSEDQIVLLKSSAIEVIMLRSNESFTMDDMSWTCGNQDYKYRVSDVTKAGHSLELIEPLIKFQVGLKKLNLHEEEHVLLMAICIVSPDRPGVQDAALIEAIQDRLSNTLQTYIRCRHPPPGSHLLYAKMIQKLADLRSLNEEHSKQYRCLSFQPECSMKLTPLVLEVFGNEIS
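Fluorescence polarization assay measuring small-molecule disruption of VDR binding to the coregulator peptide SRC2-3. Compounds were pin-transferred (23 nl) into the reagent mix and incubated 2 h at room temperature before reading.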
Sfp inh – Sfp phosphopantetheinyl transferase inhibition; Q9F4F7; Biochemical Sfp PPTase activity, qHTS; Potency, µM, for inactives: largest response in the series, negative = inhibition, most hits filed as inhibitors; 310,000 tested, 3.5% active; AID 1490;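 also: the enzyme is Sfp with the accession as filed and its product quenches rhodamine fluorescence; 0% = enzyme reaction without inhibitor and -100% = no enzyme wells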
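Fluorescence-quenching assay with 15 nM Sfp, 5 uM rhodamine-CoA and 12.5 uM BHQ-2-labelled ybbR peptide in pH 7.6 Hepes/MgCl2 buffer. Enzyme was pre-incubated with compound for 15 min at room temperature. Rate was taken from the 30-min fluorescence change (525/598 nm).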
Starred values were filed as active, the others as inactive; i = inactive; ? = inconclusive; · = no result given; ! = a repeat was not active; [ ] = another dose, or the depositor's remark. Calls follow the shape of the dose curve; as a rule, active = well fitted curve in the direction sought with a large enough effect; inconclusive = small, poorly fitted or top-dose-only effect, or another doubt; inactive = no such curve, though single readings can be large; an effect the other way counts as inactive or inconclusive. Unless noted, % is scaled to controls: 0 for no effect and ±100 for the full control effect; potency is read from the fitted curve at half-maximal effect.

SMILES	PLK1 PBD inh	ALOX12 inh	VDR inh	Sfp inh
C[C@@H]1NC(=O)c2cc([N+](=O)[O-])cc(I)c2OCC[C@@H](C(N)=O)NC(=O)[C@H](CCCCN)NC1=O	-1%	·	1%	-16%
Cc1[nH]n2c(=O)cc(-c3ccc(Cl)cc3)nc2c1-c1ccc(F)cc1	·	22µM*	·	·
CCOCCCNC(=O)c1ccc(CS(=O)(=O)Cc2cccc(C)c2)o1	1%	21%	-14%	6%
CCOc1cc(CNC(C)(C)CO)cc(Br)c1OCc1ccc(Cl)cc1Cl	2%	?	-2%	45µM*
COc1cccc(/C=N/Nc2nc3ccccc3n3cnnc23)c1	4%	14%	-11%	18%
CC1CCN(C(=O)Cn2cc(SCC(=O)Nc3ccccc3)c3ccccc32)CC1	·	-4%	-3%	·
CCCCn1c(=O)[nH]c(=O)c2c1nc(-c1cc3c(cc1Br)OCO3)n2C	-16%	36%	0%	15%
CCCc1cc(=O)[nH]c(SCC(=O)N2CCCc3ccccc32)n1	21µM*	-20%	-14%	2%
CNCCCNC(=O)c1ccc(/C=N/O)nc1	-13%	-1%	17%	79µM*
O=C(Cc1c[nH]c2ccccc12)NC1CCCCCC1	·	-11%	·	·
CC(=O)Oc1ccc(N2C(=O)C3C(C2=O)C(C(=O)c2ccc(Cl)cc2)N2CCCC32)cc1 (configuration not stated)	24µM*	?	-5%	-1%
O=C1CC(=O)c2c1cccc2[N+](=O)[O-]	·	·	·	79µM*
Cc1ccc(/C=C/C(=O)c2ccccc2)o1	·	14µM*	·	·
O=C(NC1CCSc2ccccc21)c1ccc(F)c(S(=O)(=O)N2CCOCC2)c1 (configuration not stated)	6%	-7%	2%	50µM*
Cc1ccc(-n2c(=O)c3cc4c(=O)n(-c5ccc(C)c(C)c5)c(=O)c4c(C(=O)c4ccc(C(=O)O)cc4)c3c2=O)cc1C	30µM*	21%	?	-22%
COc1ccc(C2=Nn3c(nnc3-c3ccccc3O)SC2)cc1OC	·	·	·	45µM*
COc1cc([N+](=O)[O-])ccc1-c1ccc(C(=O)Nc2ccc(NC(C)=O)cc2)o1	-21%	-18%	-6%	10µM*
Cc1cc(C)c(C)c(OCCCn2ccnc2)c1	0%	?	0%	-12%
COc1ccc(S(=O)(=O)/N=C2/NC(=O)/C(=C/c3ccco3)S2)cc1	-27%	18µM*	1%	-15%
Oc1ccc(Nc2nc(-c3ccccc3O)nc3ccccc23)cc1	-28%	28µM*!	-1%	6%
O=C(NC(=S)N1CCCc2ccccc21)c1ccc(Br)cc1	?	-13%	-20%	45µM*
CC(Sc1cccc2cccnc12)C(=O)NC(=O)NC(C)(C)C (configuration not stated)	·	13µM*	·	·
c1n[nH]c(NC2=NCCC2)n1	-13%	46%	-2%	45µM*
O=C(Nc1ccc(Oc2ccccc2)cc1)c1ccc2sc([C@H]3C[C@H](O)[C@@H](CO)O3)nc2c1	-15%	-27%	·	·
CC1CCN(C(=O)C(=O)Nc2sc3c(c2C(=O)O)CC(C)(C)OC3)CC1	-10%	8%	-1%	13%
SMILES	PLK1 PBD inh	ALOX12 inh	VDR inh	Sfp inh
CC(=O)Oc1ccc(N2C(=O)C3C4C=CC(C5CC45)C3C2=O)cc1[N+](=O)[O-] (configuration not stated)	-12%	-11%	?	56µM*
N=C1C(c2ccccc2)=C(O)CN1c1cccc(S(=O)(=O)N2CCOCC2)c1	17µM*	2%	?	23%
CCOc1ccc(OCC)c(NC(=O)c2cnn(-c3ccc(F)cc3)c2C2CCN(C(=O)OC(C)(C)C)CC2)c1	·	-4%	-7%	·
Cc1ccc(C2CC(=O)c3cnn(-c4nc(C)cc(C)n4)c3C2)cc1 (configuration not stated)	-6%	-15%	2%	-10%
O=S1(=O)C[C@H](N2CCN(CC3CC3)CC2)[C@@H](COCc2ccccc2)N1	-7%	3%	·	·
CC(C)C(=O)N/N=C/C=C/c1ccccc1	·	0%	·	·
Cc1ccc(-c2csc(NS(=O)(=O)c3cccc(F)c3)n2)o1	24µM*	16µM*	?	·
C=CCC(C)(NCc1ccccc1)c1ccccc1 (configuration not stated)	21µM*	?	?	2%
Cn1cnc([N+](=O)[O-])c1S(=O)(=O)Nc1ccccc1	-6%	-9%	-24%	·
COc1ccc(/C=C2\CCc3ccccc3C2=O)cc1OC	1%	-28%	?	-16%
CSc1nnc(Cn2c(=O)sc3ccccc32)n1-c1ccccc1C	19µM*	270%	50µM*	·
CCCCNc1oc(/C=C/c2cccs2)nc1C#N	·	24%	·	·
Cc1cc(C)c2c(=O)n(CC(=O)NC3CCCC3)sc2n1	1.9µM*	-57%	10µM*	2.8µM*
Cc1c(O)ccc2c(CN3CCN(Cc4ccccc4)CC3)cc(=O)oc12	0%	-10%	15%	9%
COCc1cc(C)nc(SCc2ccc(F)cc2)c1C#N	24µM*	0%	-27%	-19%
CC(OC(=O)C1CCN(c2ccc(C(F)(F)F)cn2)CC1)C(=O)Nc1ccc(S(N)(=O)=O)cc1 (configuration not stated)	1%	-2%	-15%	-3%
COc1ccc(Nc2nc(-c3ccccc3F)nc3ccccc23)cc1OC	-6%	?	?	-12%
CC(C)(C)n1nnnc1C(c1cccs1)N(Cc1ccccc1)Cc1ccco1 (configuration not stated)	-9%	36%	-7%	13%
COC(=O)CSc1nc2c(c(-c3ccc(C)o3)c1C#N)CCCC2	-4%	?	15%	50µM*
CC(NC(=O)c1cc(S(=O)(=O)N(C)C)ccc1Cl)C1CC2CCC1C2 (configuration not stated)	-1%	0%	-1%	6%
CCCCOc1ccc(/C=C/C(=O)OCC(=O)NC2CCS(=O)(=O)C2)cc1OCC (configuration not stated)	-5%	5%	7%	·
CCOC(=O)N/N=C1\CC(C)CC(C)(C)C1 (configuration not stated)	-11%	12%	-6%	17%
O=S(=O)(Cc1noc([C@@H]2C[C@@H](O)CN2CC2CC2)n1)c1ccc(F)cc1	·	49%[176 µM]	·	·
Cc1ccc(C(=O)/C=C/C(=O)c2ccc(C)cc2)cc1	1.7µM*	-16%	?	3.2µM*
CCCNC1=CC(=O)CC(C)(C)C1	0%	0%	0%	10%
SMILES	PLK1 PBD inh	ALOX12 inh	VDR inh	Sfp inh
O=C(O)CNc1ccc(S(=O)(=O)C(F)(F)F)cc1[N+](=O)[O-]	-18%	4µM*	15%	-27%
CC(=O)Nc1ccc(-c2ccnc3c2CC(C(=O)Nc2ccc(Cl)c(C(F)(F)F)c2)O3)cc1 (configuration not stated)	-3%	0%	·	·
CCCC1OC2C[C@@H]3[C@H]4CCC5=CC(=O)C=C[C@]5(C)[C@H]4C(O)C[C@]3(C)[C@]2(C(=O)CO)O1 (some centres not stated)	·	-36%[57.4 µM]	6%	·
O=C(NCc1ccc(N2CCCC2=O)cc1)NC1CCCCC1	-1%	-38%	3%	19%
O=C(CCCCCN1C(=O)CCC1=O)Nc1ccc2c(c1)OCO2	24µM*	-26%	-16%	15%
Cc1ccc(N(Cc2ccc([N+](=O)[O-])cc2)C(=O)c2ccco2)cc1C	-2%	-2%	-3%	4%
COc1cc(/C=C2/C(=O)ON=C2c2ccccc2)ccc1O	?	?	50µM*	50µM*
Cc1ccc2[nH]cc(C(=O)CCl)c2c1	15µM*	-20%	-23%	12%
CCCCN(C(=O)NC(=O)Nc1nc2ccc(OC)cc2s1)S(C)(=O)=O	-26%	-16%[57.4 µM]	-1%	56µM*
[O-]/C(=C(\C(=S)Nc1ccc(Cl)cc1)[n+]1ccccc1)c1ccc(OC(F)F)cc1	?	?	?	50µM*
CC(=O)N1CC2(CC(c3ccccc3F)=NO2)CN1c1ccc(Cl)cc1 (configuration not stated)	-10%	?	·	·

Screening results as filed in PubChem BioAssay.
